6 compounds from PubChem BioAssay can be followed below.

Several values for one entry are separate records, joined by “and”; a condition that tells them apart may be missing. Equal entries are not always repeated. For some assays here: Results with a measured potency or affinity are listed apart. Activity calls are given as the source filed them.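 How the source made its calls, unless noted: active means compounds whose cell count with miR-34 switched on is under 0.7 times the count with it off; inactive means the rest.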

A short description of assay [1]: blockers of polyQ-driven CASP3 activation – cell-based (AID 1583). As to conditions: polyglutamine-induced caspase-3 activation, cell assay; stronger effect = higher value;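 tested at 10 µM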.
Assay [2] in a line: yeast 75Q aggregation reduction – 75Q-TubU reporter (AID 1593). As to conditions: Yeast 75Q polyglutamine aggregation reporter.
The nature of assay [3]: restoration of touch response, mutant HTT neurons – whole organism, C. elegans mechanosensory neurons, N-terminal huntingtin (AID 1599). The settings on record: C. elegans polyQ-huntingtin mechanosensory neurons, stronger effect = higher value.
Assay [4] is described as follows: blockers of cytochrome c efflux from mitochondria – biochemical, purified mitochondria (AID 1603).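 Further: mouse liver mitochondria challenged with calcium chloride; signal normalized to the plate average as 100%.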 As to conditions: stronger effect = lower value.
A short description of assay [5]: polyglutamine aggregate formation blockers (AID 1604). The settings on record: polyglutamine-induced protein aggregation inhibition assay; stronger effect = higher value; tested at 2.5 µM.
The nature of assay [6]: glutamate transport activators, MN-1 cells, MN-1 cell line (AID 1612).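 Further: tested at 1 µM final; 0% = mean of DMSO vehicle wells on each plate; positive means more glutamate uptake than control and negative means less.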 As to conditions: MN-1 motor neuron cells, stronger effect = higher value.
Assay [7] can be described thus: GFP-Q80 aggregate reduction, neuronal-like cells, cell-based, NGF-treated PC12, GFPQ80 (AID 1614).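 Further: lower means fewer inclusions and 0 means no inclusions at all.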 As to conditions: PC12 NGF-treated GFP-polyQ80 inclusion reduction.
Assay [8] can be described thus: 75Q-TubH aggregate inhibition, S. cerevisiae, yeast (AID 1616). The settings on record: S. cerevisiae 75Q-TubH polyglutamine aggregation suppression; stronger effect = higher value.
Assay [9] is described as follows: compounds altering viability of human ES cells (AID 493140; call rule not given here;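 further: cells exposed to compounds for four days before counting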). The settings on record: human embryonic stem cell survival screen; stronger effect = higher value.
Assay [10] can be described thus: P. berghei load reduction in hepatocytes – cell-based, HepG2, luciferase luminescence, HepG2 viability, primary screen (AID 624349; in the data active means parasite load remaining mostly below about 12%, no sharp cut-off; inactive means mostly above about 10%;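 further: 100% = mean of DMSO negative control wells on the same plate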). The settings on record: P. berghei liver stage in HepG2, luciferase luminescence, concentration not given here; parasite load remaining: stronger effect = lower value; viability: measured here: HepG2 viability without parasites.
Assay [11] addresses 6-phosphogluconate dehydrogenase, decarboxylating (Homo sapiens) (UniProt P52209). As to the kind of experiment: inhibition of human phosphogluconate dehydrogenase – biochemical, recombinant enzyme, NADPH absorbance, primary screen (AID 1159550;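 active means at least 20% inhibition of 6-phosphogluconate dehydrogenase activity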). The settings on record: recombinant 6PGD, NADPH absorbance 341 nm; at 10 µM; stronger effect = higher value.
Assay [12] in a line: EMT-state selective cytotoxicity in co-culture – imaging, PC-3E GFP, TEM4-18 mCherry, primary screen (AID 1345086;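 active means compounds killing one labelled cell type while sparing the other, by normalised counts and ratio limits, not self-fluorescent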;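 on all read-outs here: cells exposed to compound for 72 h before imaging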;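 on red/green cell ratio (normalised): normalised mesenchymal count divided by normalised epithelial count so high means epithelial killing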). As to conditions: PC-3E GFP / TEM4-18 mCherry co-culture, imaging cell counts, at 1 µM; for red/green cell ratio (normalised): actives lie on both sides, counts scaled to control wells, 1 = unselective.
Assay [13] in a line: viability loss with induced miR-34 in A549 – imaging, A549 dox-inducible miR-34, nuclei and caspase counts, primary screen (AID 1347080). The settings on record: A549 miR-34 inducible, Hoechst nuclei count, 48 h.
A short description of assay [14]: MELAS cybrid and Rieske KO viability enhancers – cell-based, MELAS cybrids, Rieske KO mouse fibroblasts, CellTiter-Glo, primary screen (AID 1508586;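 active means mean z-score across replicates of 1.96 or higher in either the MELAS or the Rieske mutant cell line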;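 further: z relative to plate mean and SD of compound and empty wells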). The settings on record: low glucose. (ATP-based viability assays read luminescence as a measure of living cells.)
The target in assay [15] is Mitogen-activated protein kinase 7 (Homo sapiens) (UniProt Q13164). As to the kind of experiment: Gal4-ERK5 driven luciferase induction – cell-based, HTS, primary screen (AID 1508626;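 active means luciferase signal above three times the same-plate solvent-only control wells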;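 further: luciferase driven by Gal4-ERK5 fusion binding five Gal4 sites before minimal TATA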). As to conditions: HeLa Gal4-ERK5 transactivation, 18 h, at 5 µM, stronger effect = higher value.
Mitogen-activated protein kinase 7 (Homo sapiens), sequence (Q13164 whole entry, looked up, the tested form may be a part): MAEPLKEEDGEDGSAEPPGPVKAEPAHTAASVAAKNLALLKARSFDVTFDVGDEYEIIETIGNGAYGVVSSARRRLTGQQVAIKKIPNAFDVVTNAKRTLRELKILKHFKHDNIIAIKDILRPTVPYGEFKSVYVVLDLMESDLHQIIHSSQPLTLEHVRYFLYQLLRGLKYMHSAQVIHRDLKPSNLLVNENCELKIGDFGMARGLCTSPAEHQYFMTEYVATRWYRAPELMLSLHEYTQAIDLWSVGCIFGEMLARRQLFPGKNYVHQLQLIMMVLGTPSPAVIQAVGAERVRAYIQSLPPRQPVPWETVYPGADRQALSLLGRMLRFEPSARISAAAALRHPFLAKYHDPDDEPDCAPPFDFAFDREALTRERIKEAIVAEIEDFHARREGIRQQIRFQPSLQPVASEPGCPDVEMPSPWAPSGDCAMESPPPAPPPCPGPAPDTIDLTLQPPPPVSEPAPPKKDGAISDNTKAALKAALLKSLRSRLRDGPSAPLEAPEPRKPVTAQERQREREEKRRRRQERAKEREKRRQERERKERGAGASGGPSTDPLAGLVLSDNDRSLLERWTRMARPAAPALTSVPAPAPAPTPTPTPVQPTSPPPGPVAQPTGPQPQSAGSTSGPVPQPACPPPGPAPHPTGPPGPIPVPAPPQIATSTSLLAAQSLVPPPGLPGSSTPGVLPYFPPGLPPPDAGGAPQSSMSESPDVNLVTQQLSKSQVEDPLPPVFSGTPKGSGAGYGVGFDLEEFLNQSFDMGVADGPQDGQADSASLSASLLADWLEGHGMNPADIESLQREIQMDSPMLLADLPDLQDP
Assay [16] in a line: compounds altering circadian rhythm period length – cell-based, LOPAC library, luminescence reporter (AID 2774; call rule not given here;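 further: values are relative to mean of DMSO wells on each plate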). The settings on record: circadian reporter cells, at 7 µM, actives lie on both sides.
Assay [17] is described as follows: blockers of cellular phospholipid synthesis – cell-based, LOPAC library, screen 4, primary screen (AID 1347384; call rule not given here). As to conditions: animal cells, phospholipid biosynthesis inhibition screen; at 10 µM.
Assay [18] is described as follows: galactose survival enhancers in mitochondrial complex I cybrids – cell-based, galactose medium, ATP luminescence, primary screen (AID 1645843;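 active means z-score of at least 1.8 in each of two replicates, scored against plate mean and spread of sample wells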;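 further: positive z means more ATP and so rescue of galactose-driven cybrid death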). The settings on record: complex I mutant cybrid cells, 72 h, stronger effect = higher value.
Assay [19] has as its target NAD(+) hydrolase SARM1 (Homo sapiens) (UniProt Q6SZW1). Nature of the assay: blocking NAD cleavage by SARM1 SAM-TIR – cell lysate, NAD-Glo luminescence (AID 1508614;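 active means compound whose remaining NAD level is above about 45 nM, limit read from the data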). As to conditions: SAM-TIR HEK293T lysate NADase, at 1 µM, stronger effect = higher value.
Setting [20] is: measured here: epithelial PC-3E GFP cell survival.
Setting [21] is: measured here: mesenchymal TEM4-18 mCherry cell survival.
The mark [22] stands for this setting: stronger effect = lower value, cell number ratio, induced over uninduced.
Setting [23] is: measured here: relative caspase fold change +Dox/-Dox.
Where [24] appears, read: measured here: total cells with miR-34 induction, stronger effect = lower value.
Setting [25] is: measured here: total cells without miR-34 induction.
Where [26] appears, read: MELAS cybrid survival, CellTiter-Glo 48 h, stronger effect = higher value.
[27] abbreviates: Rieske KO mouse fibroblast survival, CellTiter-Glo 72 h.

6-phosphogluconate dehydrogenase, decarboxylating (Homo sapiens), sequence (P52209 whole entry, looked up): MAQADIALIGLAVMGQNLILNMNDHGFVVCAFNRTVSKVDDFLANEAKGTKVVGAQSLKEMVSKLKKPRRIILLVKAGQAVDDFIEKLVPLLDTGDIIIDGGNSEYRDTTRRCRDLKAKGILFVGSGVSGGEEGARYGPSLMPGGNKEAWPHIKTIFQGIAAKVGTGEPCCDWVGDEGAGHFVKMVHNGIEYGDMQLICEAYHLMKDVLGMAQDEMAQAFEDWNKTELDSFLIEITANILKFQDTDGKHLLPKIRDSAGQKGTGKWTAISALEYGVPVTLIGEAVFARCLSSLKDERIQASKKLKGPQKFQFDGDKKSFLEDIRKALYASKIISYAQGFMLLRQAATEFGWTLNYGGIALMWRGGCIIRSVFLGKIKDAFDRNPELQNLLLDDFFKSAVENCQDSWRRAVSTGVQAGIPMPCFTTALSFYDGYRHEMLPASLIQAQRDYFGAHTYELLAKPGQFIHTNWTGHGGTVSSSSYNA
NAD(+) hydrolase SARM1 (Homo sapiens), sequence (Q6SZW1 whole entry, looked up): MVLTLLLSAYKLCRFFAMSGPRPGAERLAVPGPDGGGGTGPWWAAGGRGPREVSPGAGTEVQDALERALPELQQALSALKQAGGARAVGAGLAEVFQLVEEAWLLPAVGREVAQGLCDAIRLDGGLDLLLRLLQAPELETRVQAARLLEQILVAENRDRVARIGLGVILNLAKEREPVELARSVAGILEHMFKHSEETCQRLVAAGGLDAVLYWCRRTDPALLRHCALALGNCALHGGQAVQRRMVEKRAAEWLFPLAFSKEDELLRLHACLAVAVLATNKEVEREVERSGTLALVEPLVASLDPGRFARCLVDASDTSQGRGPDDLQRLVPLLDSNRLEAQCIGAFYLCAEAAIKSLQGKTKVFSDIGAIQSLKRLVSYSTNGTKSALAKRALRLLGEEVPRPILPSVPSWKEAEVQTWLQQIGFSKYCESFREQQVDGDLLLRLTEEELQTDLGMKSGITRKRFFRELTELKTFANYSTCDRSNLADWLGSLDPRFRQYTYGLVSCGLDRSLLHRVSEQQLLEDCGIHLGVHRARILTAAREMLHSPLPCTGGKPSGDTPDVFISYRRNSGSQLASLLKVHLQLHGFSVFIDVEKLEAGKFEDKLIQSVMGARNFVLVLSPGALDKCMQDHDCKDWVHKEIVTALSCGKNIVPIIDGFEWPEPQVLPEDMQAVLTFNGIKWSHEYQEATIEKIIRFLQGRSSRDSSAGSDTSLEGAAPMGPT

The term inhibition denotes the drop in the measured response relative to a control, in per cent. Usually viability stands for a read-out of living cells in per cent, often relative to untreated cells. Consider `COc1cc(S(C)=O)ccc1-c1nc2ncccc2[nH]1` (stereo not given), for which the inhibition is 23% in assay [1] and 14% (inactive) in [11]. For the same compound, in [2], the score stood at 1.52. The rescue above control in assay [3] is 8.66. The cytochrome c release ratio in [4] came to 0.94. The inhibition of aggregation in [5] worked out at 3.24%. Moreover, the glutamate uptake change in assay [6] worked out at 3.5%. Besides, the inclusion score in assay [7] turned out to be 2. In assay [8], the aggregation suppression score turned out to be 1.25. In assay [9], the survival was 5.5 (inactive). In addition, the parasite load remaining in [10] is 107% (inactive). In assay [10], the viability is 101%. For the same compound, the red/green cell ratio (normalised) in [12] was 1.07 (inactive). Besides, the values for the normalised cell number in assay [12] (setting [20]) and in assay [12] (setting [21]) were 0.84 and 0.9, respectively. Also, the fold change in assay [13] (setting [22]) was 0.851 (inactive); in [13] (setting [23]), 1.41. Further, the figures for the cell count in assay [13] (setting [24]) and in [13] (setting [25]) were 7350 and 8630, respectively. For the same compound, the z-score in assay [14] (setting [26]) is -0.22 (inactive); in [14] (setting [27]) it was 0.17. Further, the luciferase signal in assay [15] is 48 AU (inactive).
With `NC(N)=NC(=O)c1nc(Cl)c(N2CCCCCC2)nc1N`, in [16], the period change was 0.165 h (inactive). Besides, the inhibition in assay [11] is 12.2% (inactive). The red/green cell ratio (normalised) in assay [12] was 0.8 (inactive). Also, the values for the normalised cell number in [12] (setting [20]) and in assay [12] (setting [21]) were 1.26 and 1.01, respectively. Also, the fold change is 1.18 (inactive) in [13] (setting [22]) and 1.04 in assay [13] (setting [23]). The cell count in assay [13] (setting [24]) came to 4710; in [13] (setting [25]), 3990. The compound was called inactive in assay [17]. For the same compound, the z-score in [18] was -1.46 (inactive).
For `CC(=O)Oc1ccccc1C(=O)Oc1ccccc1C(=O)O`, the survival in assay [9] was 16.8 (inactive). Also, the parasite load remaining in assay [10] is 36.8% (inactive) and 92.5% (inactive). Further, in assay [10], the viability was 53.8% and 90.5%. In assay [11], the inhibition was 14.2% (inactive). For the same compound, the red/green cell ratio (normalised) in [12] was 1.07 (inactive). In addition, the normalised cell number amounted to 0.97 in assay [12] (setting [20]) and 1.04 in [12] (setting [21]). Also, the fold change in assay [13] (setting [22]) was 0.938 (inactive); in assay [13] (setting [23]) it was 0.828. The cell count was found to be 8700 in assay [13] (setting [24]) and 9270 in assay [13] (setting [25]). Also, the z-score in assay [14] (setting [26]) was -0.224 (inactive); in [14] (setting [27]), 0.071. Besides, the luciferase signal in assay [15] is 48 AU (inactive).
As for `CN1CCc2cccc3c2C1Cc1ccc(O)c(O)c1-3` (stereo not given), the inhibition in assay [1] is 1.43%; in [11], -2.58% (inactive). In assay [2], this compound registered a score of 0.79. Besides, the rescue above control in assay [3] is 3.21. Further, the cytochrome c release ratio in assay [4] came to 0.9. Besides, the inhibition of aggregation in assay [5] came to 85.7%. For the same compound, the glutamate uptake change in [6] came out at 14%. Also, the inclusion score in assay [7] worked out at 2. Besides, the aggregation suppression score in [8] turned out to be 1.03. Also, the period change in assay [16] is 0.35 h (inactive). Further, in assay [10], the parasite load remaining is 9.7% (inactive) and 18.2% (inactive). Also, the viability in assay [10] is 65% and 86.9%. In [12], the red/green cell ratio (normalised) was 1.13 (inactive). In addition, the figures for the normalised cell number in assay [12] (setting [20]) and in assay [12] (setting [21]) were 1.2 and 1.36, respectively. Besides, the fold change in assay [13] (setting [22]) is 0.965 (inactive) and 0.839 (inactive); in assay [13] (setting [23]), 2.09 and 1.99. The cell count in assay [13] (setting [24]) was 7940 and 8770; in assay [13] (setting [25]), 8230 and 10400. Besides, the compound was classed as inactive in assay [17]. In addition, the z-score in assay [18] was -1.52 (inactive).
Consider `Cc1cc(C(C)(C)CC(C)(C)C)ccc1OCCOCC[N+](C)(C)Cc1ccccc1`, for which the figures for the inhibition in [1] and in assay [11] were -7.8% and 18.8% (inactive), respectively. For the same compound, in assay [2], the score was -0.1. For the same compound, the rescue above control in assay [3] is 0. In [4], the cytochrome c release ratio came to 6.77. For the same compound, the inhibition of aggregation in assay [5] is 63.9%. For the same compound, in assay [6], the glutamate uptake change turned out to be 10.8%. Moreover, the aggregation suppression score in [8] was -0.0187. For the same compound, the survival in assay [9] was 0.167 (inactive). Moreover, the parasite load remaining in assay [10] was 26.8% (inactive) and 101% (inactive) and 11.6% (inactive). Besides, in assay [10], the viability was 87.1% and 82% and 145%. The red/green cell ratio (normalised) in assay [12] is 1.11 (inactive). Besides, the normalised cell number in [12] (setting [20]) stood at 0.89; in assay [12] (setting [21]), 0.98. Moreover, the fold change was 0.811 (inactive) and 0.9 (inactive) in assay [13] (setting [22]); 1.18 and 1.77 in [13] (setting [23]). The cell count was 1940 and 8590 in [13] (setting [24]); 2400 and 9540 in assay [13] (setting [25]). The z-score in assay [14] (setting [26]) is -1.41; in [14] (setting [27]), 2.46. The remaining NAD in assay [19] was 10 nM (inactive). Further, the luciferase signal in assay [15] was 116 AU (inactive).
On to `CC(=O)N1CCN(c2ccc(OCC3CO[C@](Cn4ccnc4)(c4ccc(Cl)cc4Cl)O3)cc2)CC1` (stereo not given in full), for which the inhibition in assay [1] was -4.16%; in assay [11], -8.94% (inactive). The compound further registered a score in assay [2] of 0.15. The compound further showed a rescue above control in [3] of 0.92. Further, the cytochrome c release ratio in [4] came out at 1.8. In addition, in assay [5], the inhibition of aggregation is 88.5%. Moreover, the glutamate uptake change in assay [6] was -8.61%. In assay [8], this compound yielded an aggregation suppression score of 0.126. For the same compound, the parasite load remaining in assay [10] is 15.3% (inactive) and 4.75% (inactive). Besides, the viability in assay [10] is 65.5% and 60%. For the same compound, the red/green cell ratio (normalised) in [12] is 0.9 (inactive). In addition, the values for the normalised cell number in assay [12] (setting [20]) and in assay [12] (setting [21]) were 0.95 and 0.85, respectively. For the same compound, the fold change is 1 (inactive) and 1.02 (inactive) and 0.954 (inactive) in assay [13] (setting [22]); 2.72 and 0.263 and 1.79 in assay [13] (setting [23]). The cell count is 7410 and 7100 and 8230 in assay [13] (setting [24]); 7380 and 6960 and 8630 in [13] (setting [25]). In addition, the results for the z-score in assay [14] (setting [26]), in assay [14] (setting [27]) and in [18] were -0.501 (inactive), -0.0671 and -0.8 (inactive), respectively.
